Measurements reported in PubChem BioAssay AID1159580 (chemical genetic matrix, 2015).
Where “and” joins values, the source holds several entries; their conditions need not be identical. Identical values can stand only once. In all, about 5,500 compounds went through this assay and about 2,000 (36%) were called active. Inconclusive results (about 18%) are left out. Rule as the data show it: active = normalized growth mostly below about 0.91 (no sharp cut-off); inconclusive = no clear call, values can overlap the other calls; inactive = mostly above about 0.92. The list shows a part of the results.

Assay: chemical genetic growth profiling, strain panel (AID 1159580);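 also: tested at 20 µM; growth read once vehicle control cultures reached saturation at 30 °C; 1 = growth at the plate median or of vehicle wells; lower values mean less growth of the strain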
Details: growth OD

Measured: normalized growth

O=C1c2ccccc2C(=O)C1c1ccccc1
inactive: S. cerevisiae deletion strains, locus YKL085W, strain MDH1 (second series), stronger effect = lower value 0.994 | S. cerevisiae deletion strains, locus YKL085W, strain MDH1, stronger effect = lower value 0.994 | S. cerevisiae deletion strains, locus YKL160W, strain elf1, stronger effect = lower value 1 | S. cerevisiae deletion strains, locus YKL190W, strain CNB1, stronger effect = lower value 1 | S. cerevisiae deletion strains, locus YKR001C, strain vps1, stronger effect = lower value 1.01 | S. cerevisiae deletion strains, locus YKR026C, strain gcn3, stronger effect = lower value 0.976 | S. cerevisiae deletion strains, locus YKR091W, strain srl3, stronger effect = lower value 0.997 | S. cerevisiae deletion strains, locus YLL001W, strain dnm1, stronger effect = lower value 1 | S. cerevisiae deletion strains, locus YLL026W, stronger effect = lower value 0.993 | S. cerevisiae deletion strains, locus YLL041C, strain sdh2, stronger effect = lower value 1 | S. cerevisiae deletion strains, locus YLR027C, strain aat2, stronger effect = lower value 0.998 | S. cerevisiae deletion strains, locus YLR039C, strain RIC1, stronger effect = lower value 0.983 and 0.913 | S. cerevisiae deletion strains, locus YLR058C, strain SHM2, stronger effect = lower value 1.01 | S. cerevisiae deletion strains, locus YLR085C, strain ARP6, stronger effect = lower value 0.972 | S. cerevisiae deletion strains, locus YLR102C, strain apc9, stronger effect = lower value 1.01 | S. cerevisiae deletion strains, locus YLR113W, strain HOG1, stronger effect = lower value 0.934 | S. cerevisiae deletion strains, locus YLR221C, strain rsa3, stronger effect = lower value 1 | S. cerevisiae deletion strains, locus YLR258W, strain gsy2, stronger effect = lower value 1.02 | S. cerevisiae deletion strains, locus YLR262C, strain YPT6 (second series), stronger effect = lower value 1 | S. cerevisiae deletion strains, locus YLR262C, strain YPT6, stronger effect = lower value 0.967 and 0.909 | S. cerevisiae deletion strains, locus YLR268W, strain sec22, stronger effect = lower value 1.03 | S. cerevisiae deletion strains, locus YLR320W, strain mms22, stronger effect = lower value 1.01 | S. cerevisiae deletion strains, locus YLR330W, strain CHS5, stronger effect = lower value 0.999 | S. cerevisiae deletion strains, locus YLR342W, strain FKS1 (second series), stronger effect = lower value 1.01 | S. cerevisiae deletion strains, locus YLR342W, strain FKS1, stronger effect = lower value 0.998 | S. cerevisiae deletion strains, locus YLR357W, strain rsc2, stronger effect = lower value 1.03 | S. cerevisiae deletion strains, locus YLR370C, strain arc18, stronger effect = lower value 1 | S. cerevisiae deletion strains, locus YLR371W, strain rom2, stronger effect = lower value 1.01 | S. cerevisiae deletion strains, locus YLR384C, strain iki3, stronger effect = lower value 1 | S. cerevisiae deletion strains, locus YLR418C, strain cdc73, stronger effect = lower value 0.98 | S. cerevisiae deletion strains, locus YML016C, strain PPZ1, stronger effect = lower value 1 | S. cerevisiae deletion strains, locus YML032C, strain rad52, stronger effect = lower value 1.01 | S. cerevisiae deletion strains, locus YML094W, strain GIM5, stronger effect = lower value 0.945 | S. cerevisiae deletion strains, locus YML120C, strain ndi1, stronger effect = lower value 1.01 | S. cerevisiae deletion strains, locus YML124C, strain tub3, stronger effect = lower value 1.01 | S. cerevisiae deletion strains, locus YMR058W, strain fet3, stronger effect = lower value 0.999 | S. cerevisiae deletion strains, locus YMR078C, strain ctf18, stronger effect = lower value 1.01 | S. cerevisiae deletion strains, locus YMR125W, strain sto1, stronger effect = lower value 0.995 | S. cerevisiae deletion strains, locus YMR129W, stronger effect = lower value 0.992 | S. cerevisiae deletion strains, locus YMR205C, strain PFK2, stronger effect = lower value 1.01 | S. cerevisiae deletion strains, locus YMR219W, strain ESC1, stronger effect = lower value 0.954 | S. cerevisiae deletion strains, locus YMR223W, strain ubp8, stronger effect = lower value 1 | S. cerevisiae deletion strains, locus YMR231W, strain pep5, stronger effect = lower value 1 | S. cerevisiae deletion strains, locus YMR263W, strain SAP30, stronger effect = lower value 1.01 | S. cerevisiae deletion strains, locus YMR307W, strain GAS1, stronger effect = lower value 1.01 | S. cerevisiae deletion strains, locus YNL067W, strain RPL9B, stronger effect = lower value 0.999 | S. cerevisiae deletion strains, locus YNL071W, strain lat1, stronger effect = lower value 1 | S. cerevisiae deletion strains, locus YNL128W, strain TEP1, stronger effect = lower value 1.02 | S. cerevisiae deletion strains, locus YNL153C, strain GIM3, stronger effect = lower value 0.996 and 0.979 | S. cerevisiae deletion strains, locus YNL183C, strain NPR1, stronger effect = lower value 0.939 | S. cerevisiae deletion strains, locus YNL209W, strain ssb2, stronger effect = lower value 1.01 | S. cerevisiae deletion strains, locus YNL233W, strain BNI4, stronger effect = lower value 1 | S. cerevisiae deletion strains, locus YNL248C, strain rpa49, stronger effect = lower value 1 | S. cerevisiae deletion strains, locus YNL250W, strain rad50, stronger effect = lower value 0.989 | S. cerevisiae deletion strains, locus YNL271C, strain bni1, stronger effect = lower value 1 | S. cerevisiae deletion strains, locus YNL298W, strain CLA4 (second series), stronger effect = lower value 0.968 | S. cerevisiae deletion strains, locus YNL298W, strain CLA4, stronger effect = lower value 0.994 | S. cerevisiae deletion strains, locus YNL307C, strain MCK1, stronger effect = lower value 1 | S. cerevisiae deletion strains, locus YNL322C, strain KRE1 (second series), stronger effect = lower value 1 | S. cerevisiae deletion strains, locus YNL322C, strain KRE1, stronger effect = lower value 1 and 0.969 | S. cerevisiae deletion strains, locus YNR030W, strain Alg12, stronger effect = lower value 0.969 | S. cerevisiae deletion strains, locus YNR049C, strain mso1, stronger effect = lower value 0.998 | S. cerevisiae deletion strains, locus YNR052C, strain pop2, stronger effect = lower value 1.01 | S. cerevisiae deletion strains, locus YOL006C, strain TOP1, stronger effect = lower value 0.964 | S. cerevisiae deletion strains, locus YOL012C, strain htz1 0.826 | S. cerevisiae deletion strains, locus YOL147C, strain pex11, stronger effect = lower value 1.01 | S. cerevisiae deletion strains, locus YOR001W, strain rrp6, stronger effect = lower value 1.01 | S. cerevisiae deletion strains, locus YOR061W, strain CKA2, stronger effect = lower value 1 | S. cerevisiae deletion strains, locus YOR069W, strain VPS5, stronger effect = lower value 1 | S. cerevisiae deletion strains, locus YOR070C, strain gyp1, stronger effect = lower value 0.996 | S. cerevisiae deletion strains, locus YOR080W, strain dia2, stronger effect = lower value 1 | S. cerevisiae deletion strains, locus YOR083W, strain WHI5, stronger effect = lower value 0.999 | S. cerevisiae deletion strains, locus YOR106W, strain vam3, stronger effect = lower value 1.01 | S. cerevisiae deletion strains, locus YOR136W, strain idh2, stronger effect = lower value 1.01 | S. cerevisiae deletion strains, locus YOR144C, strain elg1, stronger effect = lower value 1 | S. cerevisiae deletion strains, locus YOR184W, strain ser1, stronger effect = lower value 1.02 | S. cerevisiae deletion strains, locus YOR231W, strain MKK1, stronger effect = lower value 0.992 | S. cerevisiae deletion strains, locus YOR265W, strain rbl2, stronger effect = lower value 0.995 | S. cerevisiae deletion strains, locus YOR270C, strain vph1, stronger effect = lower value 1.01 | S. cerevisiae deletion strains, locus YOR290C, strain snf2, stronger effect = lower value 0.997 | S. cerevisiae deletion strains, locus YOR316C, strain cot1, stronger effect = lower value 1.01 | S. cerevisiae deletion strains, locus YPL051W, strain arl3, stronger effect = lower value 1 | S. cerevisiae deletion strains, locus YPL055C, strain LGE1, stronger effect = lower value 1 and 0.972 | S. cerevisiae deletion strains, locus YPL078C, strain atp4, stronger effect = lower value 1 | S. cerevisiae deletion strains, locus YPL106C, strain sse1, stronger effect = lower value 1.01 | S. cerevisiae deletion strains, locus YPL240C, strain hsp82, stronger effect = lower value 1 | S. cerevisiae deletion strains, locus YPL256C, strain CLN2, stronger effect = lower value 0.917 | S. cerevisiae deletion strains, locus YPR119W, strain clb2, stronger effect = lower value 1.01 | S. cerevisiae deletion strains, locus YPR135W, strain CTF4, stronger effect = lower value 0.934 | S. cerevisiae deletion strains, locus YPR141C, strain kar3, stronger effect = lower value 0.987 | S. cerevisiae deletion strains, locus YPR163C, strain tif3, stronger effect = lower value 1.01 | S. cerevisiae deletion strains, locus YPR167C, strain met16, stronger effect = lower value 1.01 | S. cerevisiae deletion strains, strain wtn01, stronger effect = lower value 1.01 | S. cerevisiae strains, strain wild type, stronger effect = lower value 0.999 and 0.961
active: S. cerevisiae deletion strains, locus YLR058C, strain SHM2 (second series), stronger effect = lower value 0.932 | S. cerevisiae deletion strains, locus YPL241C, strain CIN2, stronger effect = lower value 1.21 [resistant]
